A short description of assay [1]: Nuclear factor erythroid 2-related factor 2/antioxidant responsive element (Nrf2/ARE) small molecule agonists: qHTS cell viability counter screen in human keratinocytes (AID 1919968; active = well fitted curve in the direction sought with a large enough effect in the repeat runs; an effect the other way counts as inactive or inconclusive; also: nearly all actives have a fitted effect of over 55% in size). In short, it runs like this:
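Seed 1,500 KeratinoSens cells per well, then incubate 5 h at 37 C/5% CO2. Add compounds in DMSO and incubate 23 h. Add CellTiter-Fluor, wait 1 h and read fluorescence.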

Assay [2] is described as follows: Nuclear factor erythroid 2-related factor 2/antioxidant responsive element (Nrf2/ARE) small molecule agonists: luciferase reporter gene qHTS assay in human keratinocytes (AID 1919969; also: nearly all actives have a fitted effect of over 35% in size). (A reporter such as luciferase makes a cellular process visible.)
Assay [3] has as its target Gonadotropin-releasing hormone receptor (Homo sapiens) (UniProt P30968). Nature of the assay: Human gonadotropin-releasing hormone receptor (GnRHR) small molecule agonists, calcium flux assay in GnRHR-HEK293 cells (AID 1920063). Also: nearly all actives have a fitted effect of over 35% in size. In a few lines:
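Cells: HEK293 stably expressing human GnRHR. Steps: overnight (18 h) culture, 1 h calcium dye loading at 37 C, compound addition, kinetic fluorescence read at 480/540 nm. Each compound tested at 15 concentrations in triplicate.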
Background: Calcium flux is commonly read through the fluorescence of an indicator in the cells.

For assay [4], the target named is KiSS-1 receptor (Homo sapiens) (UniProt Q969F8). Nature of the assay: Human kisspeptin (KISS1R) small molecule agonists, calcium flux assay in KISS1R-HEK293 cells (AID 1920064; active = well fitted curve in the direction sought with a large enough effect in the repeat runs; an effect the other way counts as inactive or inconclusive). In short, it runs like this: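 Cells plated and incubated 18 h; dye added, 1 h at 37 C; compounds in DMSO pinned in; signal read at 480/540 nm every second for 3 min. Each compound tested at 15 concentrations in triplicate.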
Sequence of KiSS-1 receptor (Homo sapiens) (Q969F8 whole entry, looked up): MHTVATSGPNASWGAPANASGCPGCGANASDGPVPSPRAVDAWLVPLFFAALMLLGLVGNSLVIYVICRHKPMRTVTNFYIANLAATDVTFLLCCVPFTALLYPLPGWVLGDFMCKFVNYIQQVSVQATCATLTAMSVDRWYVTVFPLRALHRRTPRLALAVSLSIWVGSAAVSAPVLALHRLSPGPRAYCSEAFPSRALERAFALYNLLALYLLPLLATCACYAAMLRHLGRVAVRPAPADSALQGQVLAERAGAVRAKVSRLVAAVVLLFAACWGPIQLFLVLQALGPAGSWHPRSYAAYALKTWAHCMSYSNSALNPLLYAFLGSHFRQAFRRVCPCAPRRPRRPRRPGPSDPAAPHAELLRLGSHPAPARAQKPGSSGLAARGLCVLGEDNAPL

Assay [5] in a line: G protein-coupled receptor (GPCR) small molecule agonists, calcium flux assay: HEK293 wild type cell line counter screen (AID 1920065). In short, it runs like this:
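Counter-screen of the Tox21 10K library for non-specific calcium release: dye-loaded cells received compounds in DMSO and were monitored by kinetic fluorescence (480/540 nm, 3 min). Fifteen concentrations, run in triplicate.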

Assay [6] can be described thus: p53 small molecule agonists, cell-based qHTS assay with human liver microsomes (AID 1963577).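 Also: p53 response element beta-lactamase reporter cells with liver microsomes plus NADPH.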 In a few lines:
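p53RE-bla cells; 5 h settle, 37 C/5% CO2; cpd + HLM 0.5 mg/mL + NADPH 0.5 mg/mL (final); 16 h 37 C; LiveBLAzer 2 h RT dark; fluorescence readout.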
In general terms: Quantitative high-throughput screening tests each substance at several concentrations.

Assay [7] in a line: p53 small molecule agonists, cell-based qHTS assay with rat liver microsomes (AID 1963578). In short, it runs like this: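 Rat liver microsome activation: microsomes 0.5 mg/mL, NADPH 0.5 mg/mL final; p53RE-bla cells, 16 h 37 C; LiveBLAzer readout, 2 h RT dark.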
A short description of assay [8]: p53 small molecule agonists, cell-based qHTS assay with human liver microsomes: qHTS cell viability counter screen (AID 1963579). Also: nearly all actives have a fitted effect of over 45% in size. In short, it runs like this:
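Luminescent CellTiter-Glo read-out, 30 min at room temperature, gauged cytotoxicity in p53RE-bla cells exposed 16 h at 37 C to DMSO-dissolved compounds with metabolic activation by human liver microsomes and NADPH, each 0.5 mg/mL final.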

Assay [9] is described as follows: p53 small molecule agonists, cell-based qHTS assay: qHTS cell viability counter screen (AID 1963581). Also: nearly all actives have a fitted effect of over 45% in size. In short, it runs like this: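 Cells: HCT-116 with p53 response element-driven beta-lactamase. Treatment: 16 h, 37 C, compounds in DMSO. Read: CellTiter-Glo luminescence after 30 min RT.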
The nature of assay [10]: p53 small molecule agonists, cell-based qHTS assay (AID 1963582; active = well fitted activation curve with a large enough effect in the signal ratio in the repeat runs, not every such curve was filed as active; the % refers to the signal ratio). In a few lines: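 Quantitative HTS in p53RE-bla cells: after a 5 h settling period, compounds delivered in DMSO were left on cells for 16 h at 37 C, and reporter induction was measured as fluorescence following 2 h substrate loading.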
Assay [11] has as its target 5-hydroxytryptamine receptor 2A (Homo sapiens) (UniProt P28223). Nature of the assay: 5-hydroxytryptamine receptor 2A (HTR2A) small molecule antagonists, cell-based qHTS assay (AID 1963586). Also: nearly all actives have a fitted effect of over 45% in size. Also: potency is read from the fitted curve at half-maximal effect. In short, it runs like this: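 Antagonist-mode intracellular calcium assay: DOI (4 nM) added after 5 min compound pre-incubation at room temperature to dye-loaded HTR2A-CHO cells. Fluorescence followed for 3 min, sampled every second.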

For assay [12] the target is unchanged. Description: 5-hydroxytryptamine receptor 2A (HTR2A) small molecule agonists, cell-based qHTS assay (AID 1963587). Also: nearly all actives have a fitted effect of over 30% in size. In short, it runs like this:
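CHO cells stably expressing human HTR2A, plated 18 h, loaded with calcium dye 1 h at 37 C. Agonist mode: compounds added and intracellular calcium fluorescence recorded kinetically for 2 min at 1 sec intervals.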

Assay [13] deals with Muscarinic acetylcholine receptor M1 (Homo sapiens) (UniProt P11229). Nature of the assay: Cholinergic receptor muscarinic 1 (CHRM1) small molecule antagonists, cell-based qHTS assay (AID 1963588). Also: nearly all actives have a fitted effect of over 40% in size. In short, it runs like this:
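CHRM1-CHO calcium-flux assay, antagonist mode. Cells were seeded 18 h, dye-loaded 1 h at 37 C and given compound for 5 min at RT, then acetylcholine was added at 50nM. FDSS fluorescence was read 3 min; 15 concentrations, three runs.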

For assay [14] the target is unchanged. Description: Cholinergic receptor muscarinic 1 (CHRM1) small molecule agonists, cell-based qHTS assay (AID 1963589). Also: nearly all actives have a fitted effect of over 35% in size. In a few lines:
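Agonist-mode qHTS in CHO cells stably carrying human muscarinic M1. Intracellular calcium is tracked by fluorescence every second after compound transfer; each compound runs at 15 concentrations in three independent runs.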

Assay [15] can be described thus: cAMP Responsive Elements (CRE) small molecule agonists, cell-based qHTS assay (AID 1963590). In a few lines:
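Agonist mode qHTS in CRE-bla HEK 293T cells: compounds dosed from DMSO for 3 h at 37 C/5% CO2, followed by LiveBLAzer B/G FRET substrate for 2 h at room temperature.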

A short description of assay [16]: cAMP Responsive Elements (CRE) small molecule antagonists, cell-based qHTS assay (AID 1963591; active = well fitted inhibition curve with a large enough effect in the signal ratio in the repeat runs, not every such curve was filed as active; the % refers to the signal ratio). In a few lines: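 Antagonist mode: test compounds are co-incubated with the adenylyl cyclase activator NKH477 (0.25 uM final) on CRE-bla HEK293T cells for 3 h at 37 °C, followed by LiveBLAzer substrate loading.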
Assay [17] has as its target Beta-2 adrenergic receptor (Homo sapiens) (UniProt P07550). Description: Adrenergic beta2 receptor (ADRB2) small molecule antagonists, cell-based qHTS assay (AID 1963592). Also: series mostly up to about 92 µM; nearly all actives have a fitted effect of over 50% in size. In short, it runs like this:
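Cells (CHO, stable ADRB2 overexpression) incubated 18-20hr at 37C; compounds added from DMSO; agonist mix (1nM isoproterenol, 100uM IBMX, 25uM Ro-20-1724) added; 0.5hr RT; d2-cAMP and anti-cAMP-cryptate added; 1hr RT; 665/615 nm read.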

Assay [18] addresses D(2) dopamine receptor (Homo sapiens) (UniProt P14416). Nature of the assay: Dopamine D2 receptor (DRD2) small molecule agonists, cell-based qHTS assay (AID 1963594). Also: nearly all actives have a fitted effect of over 35% in size. In a few lines: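 HEK293 cells stably expressing human DRD2, pre-treated with PDE inhibitor Ro20-1724 (0.1 mM final) and compound 10 min at room temperature, then stimulated with NKH477 (200nM […]) for 30 min. cAMP read by HTRF (665/620 nm).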

Assay [19] has the same target. Description: Dopamine D2 receptor (DRD2) small molecule antagonists, cell-based qHTS assay (AID 1963595; active = well fitted inhibition curve with a large enough effect in the signal ratio in the repeat runs, with a control signal flat; the % refers to the signal ratio). In a few lines: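 Cells were plated and grown for 24 h at 37 °C. Ro20-1724 (0.1 mM final) went in first, then compound for 10 min. NKH477 (200 nM) with quinpirole (12 nM) followed for 30 min at RT, then HTRF detection reagents for 1 h.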
Assay [20] addresses Beta-2 adrenergic receptor (Homo sapiens) (UniProt P07550). Nature of the assay: Adrenergic beta2 receptor (ADRB2) small molecule agonists, cell-based qHTS assay (AID 1963593).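 Also: CHO cells stably overexpressing human ADRB2.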 In short, it runs like this:
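CHO cells stably over-expressing ADRB2 were plated overnight at 37C, then dosed with compounds plus a stimulation mix containing 100uM IBMX and 25uM Ro-20-1724 for 0.5hr at room temperature. cAMP was measured by HTRF competition, 1hr.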

“And” between values parts separate entries of the source, which are not always exact repeats. Identical values can stand only once. Results filed as inconclusive are left out. The source holds several records for some structures; these can differ, active in one and inactive in another. The source made the active and inactive calls. Unless noted, calls follow the shape of the full dose curve.

Sequence of Beta-2 adrenergic receptor (Homo sapiens) (P07550 whole entry, looked up): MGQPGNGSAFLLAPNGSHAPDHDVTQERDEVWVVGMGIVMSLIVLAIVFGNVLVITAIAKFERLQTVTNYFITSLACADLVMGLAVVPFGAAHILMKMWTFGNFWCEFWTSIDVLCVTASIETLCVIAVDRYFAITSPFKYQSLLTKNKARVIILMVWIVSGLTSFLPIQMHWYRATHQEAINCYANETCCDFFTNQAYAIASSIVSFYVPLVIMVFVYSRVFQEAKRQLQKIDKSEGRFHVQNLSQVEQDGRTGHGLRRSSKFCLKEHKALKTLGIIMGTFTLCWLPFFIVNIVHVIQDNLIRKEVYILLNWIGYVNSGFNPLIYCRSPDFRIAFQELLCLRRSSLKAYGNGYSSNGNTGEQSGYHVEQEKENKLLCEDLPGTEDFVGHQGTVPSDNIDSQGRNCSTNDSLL
Sequence of 5-hydroxytryptamine receptor 2A (Homo sapiens) (P28223 whole entry, looked up): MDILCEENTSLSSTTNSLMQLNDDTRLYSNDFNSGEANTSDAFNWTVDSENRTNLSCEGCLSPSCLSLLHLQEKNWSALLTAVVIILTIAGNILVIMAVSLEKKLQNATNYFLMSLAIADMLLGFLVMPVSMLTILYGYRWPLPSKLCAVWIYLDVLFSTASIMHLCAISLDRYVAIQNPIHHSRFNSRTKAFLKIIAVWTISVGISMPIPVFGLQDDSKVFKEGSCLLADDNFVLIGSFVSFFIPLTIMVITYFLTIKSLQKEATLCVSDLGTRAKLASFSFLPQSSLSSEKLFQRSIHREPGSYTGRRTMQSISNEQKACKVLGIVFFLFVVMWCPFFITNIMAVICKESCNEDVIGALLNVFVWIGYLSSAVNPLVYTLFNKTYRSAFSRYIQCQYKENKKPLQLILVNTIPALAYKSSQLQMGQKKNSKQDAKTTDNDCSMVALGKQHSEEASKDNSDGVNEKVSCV
Sequence of D(2) dopamine receptor (Homo sapiens) (P14416 whole entry, looked up): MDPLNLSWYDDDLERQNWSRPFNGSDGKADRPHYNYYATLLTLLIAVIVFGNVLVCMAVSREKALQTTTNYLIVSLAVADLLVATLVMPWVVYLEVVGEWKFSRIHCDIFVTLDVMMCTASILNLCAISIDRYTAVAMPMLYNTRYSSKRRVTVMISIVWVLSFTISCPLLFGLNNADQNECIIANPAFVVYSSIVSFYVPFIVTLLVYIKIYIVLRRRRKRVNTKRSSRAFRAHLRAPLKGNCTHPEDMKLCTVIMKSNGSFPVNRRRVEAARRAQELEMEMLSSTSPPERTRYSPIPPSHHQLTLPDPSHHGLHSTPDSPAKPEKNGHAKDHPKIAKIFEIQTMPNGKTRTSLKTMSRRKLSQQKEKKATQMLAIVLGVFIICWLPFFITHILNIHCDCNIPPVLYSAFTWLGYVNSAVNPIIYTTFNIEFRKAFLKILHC
Sequence of Muscarinic acetylcholine receptor M1 (Homo sapiens) (P11229 whole entry, looked up): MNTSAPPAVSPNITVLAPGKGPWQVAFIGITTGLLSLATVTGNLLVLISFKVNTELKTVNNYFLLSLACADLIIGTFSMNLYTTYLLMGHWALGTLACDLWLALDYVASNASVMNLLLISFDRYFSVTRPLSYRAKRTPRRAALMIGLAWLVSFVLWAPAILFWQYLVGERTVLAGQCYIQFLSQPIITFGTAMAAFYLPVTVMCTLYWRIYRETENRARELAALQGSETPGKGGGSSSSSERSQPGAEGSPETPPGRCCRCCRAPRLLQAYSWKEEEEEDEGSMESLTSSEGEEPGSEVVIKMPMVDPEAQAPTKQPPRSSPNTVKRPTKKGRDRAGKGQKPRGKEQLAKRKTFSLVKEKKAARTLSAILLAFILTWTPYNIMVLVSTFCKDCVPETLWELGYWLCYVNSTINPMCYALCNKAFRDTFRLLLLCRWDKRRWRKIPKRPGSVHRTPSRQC
Sequence of Gonadotropin-releasing hormone receptor (Homo sapiens) (P30968 whole entry, looked up): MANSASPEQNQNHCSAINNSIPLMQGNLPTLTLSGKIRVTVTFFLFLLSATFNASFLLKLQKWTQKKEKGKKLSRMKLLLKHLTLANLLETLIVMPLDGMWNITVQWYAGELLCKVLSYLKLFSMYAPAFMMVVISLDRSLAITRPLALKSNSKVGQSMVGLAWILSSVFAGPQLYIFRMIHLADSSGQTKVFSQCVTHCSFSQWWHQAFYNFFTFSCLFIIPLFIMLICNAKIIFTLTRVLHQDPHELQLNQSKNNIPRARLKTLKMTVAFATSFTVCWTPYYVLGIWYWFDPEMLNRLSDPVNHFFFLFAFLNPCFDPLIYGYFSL

For the compound `CC(C)CC=O`, the Potency result in assay [1], in assay [2], in [3], in assay [4], in assay [5] and in [6] was “inactive” in each case. Moreover, the Potency entry in assay [7], in [8], in assay [9], in assay [10], in assay [11] and in assay [12] was “inactive” throughout. The Potency entry in assay [13], in assay [14], in [15], in assay [16], in assay [17] and in [18] was “inactive” in each case. For the same compound, the Potency entry in assay [19] is “inactive”.
As to `Cc1nc2ccccc2s1`, the Potency entry in assay [1], in assay [2], in [3], in assay [4], in [5] and in assay [6] was “inactive” in each case. The Potency result in [7], in assay [8], in assay [9], in assay [10], in assay [11] and in [12] was “inactive” throughout. The Potency entry in assay [13], in [14], in [15], in [16], in [17] and in [20] was “inactive” in each case. Besides, the Potency entry in assay [18] and in assay [19] was “inactive” in each case.
In the case of `Cc1ccc(N(C)C)cc1`, the Potency entry in assay [1], in assay [2], in [3], in [4], in [5] and in [6] was “inactive” each time. Moreover, the Potency entry in [7], in assay [8], in assay [9], in [10], in assay [12] and in [13] was “inactive” throughout. The Potency entry in assay [14], in assay [15], in assay [16], in [17], in [18] and in [19] was “inactive” throughout. In [11], the Potency result was “inactive and 133 nM (active)”.
In the case of `Oc1ccc2c(c1)OC[C@@H](N1CCC(O)(c3ccc(F)cc3)CC1)[C@H]2O`, the Potency result in assay [1], in assay [2], in [3], in [4], in assay [5] and in assay [6] was “inactive” throughout. Besides, the Potency result in [7], in assay [8], in assay [9], in [10], in assay [11] and in [12] was “inactive” throughout. Besides, the Potency result in assay [13], in assay [14], in assay [15], in assay [16], in [17] and in assay [20] was “inactive” throughout. For the same compound, the Potency result in assay [18] and in assay [19] was “inactive” in each case.
Turning to `CC1(C)[C@H]2CC[C@]1(C)[C@H](O)C2`, the Potency result in assay [1], in [2], in [3], in [4], in assay [5] and in assay [6] was “inactive” throughout. In addition, the Potency entry in [7], in assay [8], in [9], in [10], in assay [11] and in assay [12] was “inactive” throughout. The Potency result in assay [13], in [14], in assay [15], in assay [16], in assay [17] and in [18] was “inactive” throughout. The Potency entry in [19] is “inactive”.
As for `CC(C)=C1CC[C@@H](C)CC1=O`, the Potency entry in assay [1], in [2], in assay [3], in assay [4], in [5] and in assay [6] was “inactive” in each case. Moreover, the Potency entry in assay [7], in [8], in assay [9], in [10], in [11] and in [13] was “inactive” in each case. For the same compound, the Potency entry in assay [14], in assay [15], in assay [16], in assay [17], in assay [20] and in assay [18] was “inactive” throughout. The Potency result in assay [19] is “inactive”.
As for `CC1(C)Oc2ccc(C#N)cc2[C@@H](N2CCCC2=O)[C@@H]1O`, the Potency result in assay [1], in assay [2], in assay [3], in assay [4], in assay [5] and in [6] was “inactive” throughout. Moreover, the Potency entry in [7], in [8], in [9], in [10], in assay [11] and in [12] was “inactive” each time. Also, the Potency result in assay [13], in [14], in assay [15], in assay [16], in assay [17] and in assay [20] was “inactive” each time. Moreover, in assay [18], the Potency entry is “inactive”.

The values above are taken from PubChem BioAssay (Tox21).
